Bioassay records from PubChem BioAssay.
PostGolgi yeast = phenotypic screen on post-Golgi transport, primary screen. 98,000 compounds, 0.9% hits. post-Golgi transport phenotypic cell assay. inhibition, % at 10 µM. AID 739, 2007;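 note: yeast cells grown in 1536-well plates; yeast grown about 18 h at 30C before absorbance read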
PostGolgi ctrl = growth inhibition of yeast control strain, primary screen, counter-screen for post-Golgi transport modulator project; efflux-deficient yeast background strain, growth absorbance A615, 16 h; inhibition, % at 10 µM; 98,000 compounds, 5% hits
Pyk2 oligo antag = antagonists of Pyk2 self-association, primary screen, Q293 cells, FERM NanoBiT luminescence, HTS; Protein-tyrosine kinase 2-beta (Homo sapiens), Q14289; active compounds read low; z-score (the deposit names both 25 µM and 10 µM); 99,000 compounds, 0.83% hits; AID 1347419, 2020;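 active = Z-score of -3 or lower, scaled per plate to the spread of control and sample wells; inactive = z-score above -3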;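 note: negative z-score means lost luminescence so less FERM oligomerization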
Cav3 T inh = Cav3.2 calcium influx blockers – cell-based, Fluo-4 calcium fluorescence, FDSS, MLSMR library, primary screen | Voltage-dependent T-type calcium channel subunit alpha-1H (Homo sapiens), O95180 | Cav3.2-expressing cells; active compounds read low | B-score at 10 µM | 100,000 compounds, 4% hits;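 active = single-dose well whose peak fluorescence ratio is a statistical outlier from its plate by either plate-standardised score or position-corrected B-score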
Numbers stand for hits. A selection: hits, their analogues and other compounds. The true share with any hit is near 8%. Cut-off read from the data, not from the text of the source, unless noted: active = inhibition above about 30%; inactive = the rest.

O=C(c1ccccc1)N1CCN(C(=O)N2CCOCC2)CC1 was read as PostGolgi yeast inactive, PostGolgi ctrl inactive, Pyk2 oligo antag inactive and Cav3 T inh inactive.
Screening CCCCn1nc2cc(C(=O)NC3CCCc4ccccc43)ccc2c1OCC (stereo not given) returned PostGolgi yeast inactive, PostGolgi ctrl inactive and Cav3 T inh inactive.
`COCC(C)OC(=O)C(C#N)c1nc2ccccc2nc1N1CCN(Cc2ccccc2)CC1` (stereo not given) gave PostGolgi yeast inactive, PostGolgi ctrl inactive, Pyk2 oligo antag inactive and Cav3 T inh -6.12.
`O=C(O)C1CCC(=O)N1Cc1ccccc1Cl` (stereo not given) gave PostGolgi yeast inactive, PostGolgi ctrl 30, Pyk2 oligo antag inactive and Cav3 T inh inactive.
CCNC(=O)n1nccc1C(C)Oc1ccc(Cl)cc1 (stereo not given) was read as PostGolgi yeast inactive, PostGolgi ctrl inactive, Pyk2 oligo antag inactive and Cav3 T inh inactive.
Screening COc1ccc(CCNC(=O)C2=COCCO2)cc1 returned PostGolgi yeast inactive, PostGolgi ctrl inactive, Pyk2 oligo antag inactive and Cav3 T inh inactive.
`Cc1ccnc(NC(=O)CCC(=O)N(CC(=O)NC2CCCCC2)c2cccc(C)c2C)c1` gave PostGolgi yeast inactive, PostGolgi ctrl inactive, Pyk2 oligo antag inactive and Cav3 T inh -6.42.
`CC(C)(C)C(=O)Nc1ccc(C(=O)NNC(=O)Cc2ccccc2)cc1` gave PostGolgi yeast inactive, PostGolgi ctrl inactive, Pyk2 oligo antag inactive and Cav3 T inh inactive.
For O=C(Nc1ccccc1F)c1cc2nc(C(F)F)cc(C(F)F)n2n1 the results were Pyk2 oligo antag inactive and Cav3 T inh inactive.
c1cncc(-c2nnc(C3CCCCC3)o2)c1 was read as PostGolgi yeast inactive, PostGolgi ctrl inactive, Pyk2 oligo antag inactive and Cav3 T inh inactive.
For Cc1[nH]c2c(Br)cccc2c1[C@H]1[C@@H](CC#N)C1(C)C the results were PostGolgi yeast inactive, PostGolgi ctrl 39, Pyk2 oligo antag inactive and Cav3 T inh inactive.
CCCC(=O)Nc1sc(C)c(-c2ccc(C(C)CC)cc2)c1C#N (stereo not given) was read as PostGolgi yeast inactive, PostGolgi ctrl inactive, Pyk2 oligo antag inactive and Cav3 T inh inactive.
Screening COc1ccc(C)cc1S(=O)(=O)Nc1cccc(Cl)c1 returned PostGolgi yeast inactive, PostGolgi ctrl 43, Pyk2 oligo antag inactive and Cav3 T inh inactive.
CCC1CCc2c(c3ccccc3[nH]c2=O)O1 (stereo not given) was read as PostGolgi yeast inactive, PostGolgi ctrl 30.5 and Pyk2 oligo antag inactive.
For Cc1nc2ccc(NS(=O)(=O)c3c(C)c(C)cc(C)c3C)cc2s1 the results were PostGolgi yeast inactive, PostGolgi ctrl 36, Pyk2 oligo antag inactive and Cav3 T inh inactive.
For Cc1ccc(C(=O)N(c2ccccc2)C2CC(C)N(C(=O)c3ccco3)c3ccccc32)cc1 (stereo not given) the results were PostGolgi yeast inactive, PostGolgi ctrl inactive, Pyk2 oligo antag inactive and Cav3 T inh -5.6.
`CCCN(Cc1cc2ccc(C)cc2[nH]c1=O)S(=O)(=O)c1ccccc1` gave PostGolgi yeast inactive, PostGolgi ctrl 36, Pyk2 oligo antag inactive and Cav3 T inh inactive.
`COc1cc(C2Sc3ccccc3NC3=C2C(=O)OC3)cc(OC)c1OC` (stereo not given) gave Pyk2 oligo antag inactive and Cav3 T inh inactive.
Screening C=CCn1c(SCC(=O)N2CCc3ccccc3C2)nc2ccccc2c1=O returned PostGolgi yeast inactive, PostGolgi ctrl 49, Pyk2 oligo antag inactive and Cav3 T inh inactive.
`Cc1ccc2[nH]c(=O)c(CN(Cc3ccc4c(c3)OCO4)Cc3nnnn3Cc3ccco3)cc2c1` gave PostGolgi yeast inactive, PostGolgi ctrl inactive, Pyk2 oligo antag inactive and Cav3 T inh -5.8.
Fc1ccc2[nH]c3c(N4CCN(C5CCCCC5)CC4)ncnc3c2c1 was read as PostGolgi yeast inactive and PostGolgi ctrl inactive.
COc1cccc(NC(=O)CCS(=O)(=O)c2cccs2)c1 was read as PostGolgi yeast inactive, PostGolgi ctrl inactive, Pyk2 oligo antag inactive and Cav3 T inh inactive.
For O=C1C2CC=CCC2C(=O)N1c1cccc(OS(=O)(=O)c2ccc3ccccc3c2)c1 (stereo not given) the results were PostGolgi yeast inactive, PostGolgi ctrl inactive, Pyk2 oligo antag inactive and Cav3 T inh inactive.
Screening CCOC(=O)c1cnc2ccc(OCC)cc2c1N1CCN(c2ccccc2OC)CC1 returned PostGolgi yeast inactive, PostGolgi ctrl 59, Pyk2 oligo antag inactive and Cav3 T inh inactive.
For CCOc1ccc2ncc(C(=O)c3ccc(OC)cc3)c(N3CCN(CC)CC3)c2c1 the results were Cav3 T inh inactive.
CCOC(=O)N1CCN(C(=O)c2ccc3c(=O)n(Cc4ccc(OC)cc4)c(=S)[nH]c3c2)CC1 was read as PostGolgi yeast inactive, PostGolgi ctrl inactive, Pyk2 oligo antag inactive and Cav3 T inh -4.1.
Screening C/C(=N\S(=O)(=O)c1ccc(C)cc1)N1CCN(S(=O)(=O)c2ccccc2)C1C(C)C (stereo not given) returned PostGolgi yeast inactive, PostGolgi ctrl inactive, Pyk2 oligo antag inactive and Cav3 T inh inactive.
For CCCCCCC(=O)N1C/C=C\C(c2ccc(OC)cc2)N(Cc2ccc(F)cc2)C(=O)[C@H]1Cc1ccccc1 (stereo not given in full) the results were Cav3 T inh inactive.
`CC1CCCCN1C(=O)CSc1nnc(-c2c[nH]c3ccccc23)o1` (stereo not given) gave PostGolgi yeast inactive, PostGolgi ctrl inactive, Pyk2 oligo antag inactive and Cav3 T inh inactive.
CC1(OC(=O)CCc2ccccc2)C(=O)C=C2C=C(c3ccc(C#N)cc3)N(CCc3c[nH]c4ccccc34)C=C2C1=O (stereo not given) was read as Cav3 T inh inactive.
C=CCn1c(SCc2c(C)noc2C)nc2sc3c(c2c1=O)CCCCC3 was read as PostGolgi yeast inactive, PostGolgi ctrl inactive, Pyk2 oligo antag inactive and Cav3 T inh -4.31.
`CCN(CC)c1ccc(NC(=O)CN2CCN(c3nc(C)cc(C)n3)CC2)cc1` gave PostGolgi yeast inactive, PostGolgi ctrl inactive, Pyk2 oligo antag inactive and Cav3 T inh -4.2.
Screening COc1cccc(Cn2cnc3c(NS(=O)(=O)c4cc(Cl)ccc4Cl)c(C)c(C)cc32)c1 returned PostGolgi yeast inactive, PostGolgi ctrl inactive, Pyk2 oligo antag inactive and Cav3 T inh -5.4.
Screening CCCNC(=O)Cn1c(=O)oc2ccccc21 returned PostGolgi yeast 39, PostGolgi ctrl inactive, Pyk2 oligo antag inactive and Cav3 T inh inactive.
CCOC(=O)C1CCN(C(=O)c2oc3ccc(S(=O)(=O)N4CC(C)CC(C)C4)cc3c2C)CC1 (stereo not given) was read as PostGolgi yeast inactive, PostGolgi ctrl inactive, Pyk2 oligo antag inactive and Cav3 T inh -5.95.
Screening CC1CCc2c(sc(N)c2C(=O)OC(C)C)C1 (stereo not given) returned PostGolgi yeast inactive, PostGolgi ctrl inactive, Pyk2 oligo antag inactive and Cav3 T inh inactive.
Screening COCCn1c(SCc2nnc(-c3ccccc3)o2)nc2sc3c(c2c1=O)CCC3 returned PostGolgi yeast inactive, PostGolgi ctrl 96, Pyk2 oligo antag inactive and Cav3 T inh inactive.
Screening CCCCCCCCC(=O)N/N=C(\C)c1cccnc1 returned Pyk2 oligo antag inactive and Cav3 T inh inactive.
O=P(CCC(F)(F)F)(CCC(F)(F)F)CCC(F)(F)F was read as PostGolgi yeast inactive, PostGolgi ctrl inactive, Pyk2 oligo antag inactive and Cav3 T inh inactive.
